Only some compounds are listed: those with a hit (about 6.6% of all), similar ones and a draw of the others.
RGS4 inh – blocks human RGS4-accelerated GTP hydrolysis. P49798. Transcreener GDP fluorescence polarization, RGS4-accelerated GTP hydrolysis. Potency, µM (doses to about 114 µM), most hits filed as inhibitors. actives 0.039% (n = 390,000). AID 504845; further: nearly all actives have a fitted effect of over 75% in size
Target sequence (P49798 whole entry, looked up): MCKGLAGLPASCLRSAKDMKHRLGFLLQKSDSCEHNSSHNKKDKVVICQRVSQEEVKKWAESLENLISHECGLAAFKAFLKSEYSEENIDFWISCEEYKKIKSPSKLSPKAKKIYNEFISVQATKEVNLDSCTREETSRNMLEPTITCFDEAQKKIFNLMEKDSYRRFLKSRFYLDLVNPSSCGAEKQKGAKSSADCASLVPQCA
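MLSMR compounds (23 nl, pin-transferred) preincubated 10 min at room temperature with a 500nM (2x) first reagent, then RGS4 at 900nM (2x) plus Transcreener GDP mix added; fluorescence polarization (620/688 nm) read before and after 90 min at 30 °C.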
KB-3-1 tox – kills parental KB-3-1 adenocarcinoma cells. AID 1347075. KB-3-1 viability, CellTiter-Glo ATP luminescence, 72 h. Potency, µM (series often up to 46.1 µM), most hits filed as cytotoxic. actives 1.4% (n = 400,000); further: nearly all actives have a fitted effect of over 60% in size
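Cells are dispensed, compounds pinned in, plates held at 37 °C for 72 h, then CellTiter-Glo is added and luminescence read after 10 minutes. Cell line: parental KB-3-1 in phenol-red-free DMEM, 10% FBS.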
TSG101-PTAP inh – blocks PTAP/TSG101 interaction to inhibit HIV-1 budding. Q99816. Fluorescence polarization, FITC-PTAP peptide / Tsg101 binding. Potency, µM (doses to about 115 µM), most hits filed as inhibitors. 340,000 tested, under 10 active. AID 493005; active means well fitted inhibition curve with a large enough effect in the main read-out, with a control signal flat, not every such curve was filed as active; inconclusive means small, poorly fitted or top-dose-only effect, or effect the other way, or a change in a side signal; inactive means no such curve, though single readings can be large or run the other way
Target sequence (Q99816 whole entry, looked up): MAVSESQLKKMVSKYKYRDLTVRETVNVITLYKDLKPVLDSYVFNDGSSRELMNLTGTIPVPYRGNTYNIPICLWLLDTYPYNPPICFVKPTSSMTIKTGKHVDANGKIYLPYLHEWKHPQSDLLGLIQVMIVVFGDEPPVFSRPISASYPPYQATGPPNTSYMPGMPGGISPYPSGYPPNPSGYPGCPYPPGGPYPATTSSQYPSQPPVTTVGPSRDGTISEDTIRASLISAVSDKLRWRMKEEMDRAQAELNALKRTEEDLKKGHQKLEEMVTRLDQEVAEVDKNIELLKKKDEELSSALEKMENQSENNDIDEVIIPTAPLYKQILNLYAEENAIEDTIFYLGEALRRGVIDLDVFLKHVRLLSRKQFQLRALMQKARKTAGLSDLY
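Compounds were pin-transferred onto Tsg101 binding domain (10 uM final) in HEPES pH 7.5 buffer, then FITC-PTAP peptide was added at 50 nM final. After 20 min at RT, polarization reported peptide displacement across a qHTS concentration series.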
MCF10A rerep – inducers of DNA re-replication in MCF 10A breast cells; actives 2.9% (n = 350,000); Potency, µM (highest dose often 46.1 µM), usual class: activators; MCF 10A DNA re-replication, Hoechst nuclear intensity, 48 h; AID 624296; further: nearly all actives have a fitted effect of over 50% in size
KB-V1 MDR tox – kills drug-selected multidrug resistant KB-V1 cells; Potency, µM (titrated, usually from 46.1 µM), hits mostly cytotoxic; KB-V1 MDR cells viability, CellTiter-Glo, 72 h; actives 3.4% (n = 400,000); further: nearly all actives have a fitted effect of over 60% in size
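Cells of the MDR subline KB-V1 are plated, dosed with compound at multiple concentrations, and incubated 72 h at 37 degrees C; CellTiter-Glo is then added and luminescence read after 10 min.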
SW480 rereplic – inducers of DNA re-replication in SW480 colon cancer cells. Potency, µM (series often up to 46.1 µM), usual class: activators. SW480 DNA re-replication, Hoechst DNA content imaging, 48 h. actives 1.8% (n = 340,000); further: nearly all actives have a fitted effect of over 55% in size
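SW480 cells exposed to compounds for 48 hr at 37 C, 5% CO2, then Hoechst-stained 40 min. Nuclear DNA content imaged by fluorescence scanning (405 nm excitation, 500-530 nm emission); re-replication scored as increased high-intensity nuclei.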
Numbers stand for hits; 0 = inactive; ? = inconclusive; - = no result shown; [ ] = another dose, or the depositor's remark. Unless noted, the call rests on the fitted dose curve; in most records, active means well fitted curve in the direction sought with a large enough effect; inconclusive means small, poorly fitted or top-dose-only effect, or another doubt; inactive means no such curve, though single readings can be large; an effect the other way counts as inactive or inconclusive.

SMILES	RGS4 inh	KB-3-1 tox	TSG101-PTAP inh	MCF10A rerep	KB-V1 MDR tox	SW480 rereplic
CC1(C)CC(=O)c2cc(C#N)c(=O)n(-c3ccc(Cl)cc3)c2C1	0	0	-	-	0	-
Cc1cccc(NC(=O)Cn2c(=O)n(CC3CCC(C(=O)NCCc4ccccc4)CC3)c(=O)c3ccccc32)c1 (stereo not given)	0	0	-	-	0	-
Cc1cccc(Nc2nc(-c3ccccn3)cs2)n1	0	9.2µM	0	0	0.517µM	?
COc1ccc(N(CC(=O)Nc2ccccc2Cl)S(=O)(=O)c2ccc(C)cc2)cc1OC	0	0	0	?	0	3.3µM
COC(=O)c1nc(N2CCN(S(=O)(=O)c3ccc(C)cc3)CC2)c2ccccc2n1	0	-	-	-	-	-
CCN(C(=O)c1oc2ccc(S(=O)(=O)N3CCCCCC3)cc2c1C)c1ccccc1	0	25.9µM	-	-	0	-
Cc1onc(-c2ccccc2)c1C(=O)NNC(=S)NC(=O)c1ccc(Br)cc1	0	0	0	?	?	?
COc1ccccc1NC(=O)CSc1nnc(-c2ccccn2)n1Cc1ccco1	0	0	0	0[0.0737 µM]	?	?
CCn1cc2nc(SCC(=O)Nc3cc(OC)cc(OC)c3)n(Cc3ccc(Cl)cc3)c(=O)c2n1	0	0	-	-	0	-
O=C1c2ccccc2NC(c2cc(Br)c3c(c2)OCO3)N1Cc1ccco1 (stereo not given)	0	0	-	-	0	-
O=C(O)c1cc(-c2cccs2)nn1-c1cccc(Cl)c1	0	0	0	0	0	0
O=C1c2ccccc2C(=O)C12OC2c1ccc(Cl)cc1Cl (stereo not given)	0	?	0	11.6µM	?	?
COc1cc(C#Cc2c(-c3cncn3C)n(C)c3ccc(-c4cc(OC)c(OC)c(OC)c4)cc23)cc(OC)c1	0	12µM	0	0	?	?
CC(C)(CO)NCc1cccs1	0	?	?	0	0	1.3µM
CCn1c(NCc2ccccc2NS(=O)(=O)c2ccc(C)cc2)nc2ccccc21	0	?	0	?	?	?
CCN(CC)C(=O)c1cnn(-c2ccccc2)c1NC(=O)c1ccccc1F	0	0	0	0	4.6µM	0
COc1ccc(S(=O)(=O)N(CC(=O)Nc2ccccc2Br)Cc2ccccc2)cc1	0	16µM	-	-	?	-
CCOC(=O)c1cc(C#N)c(N2CCN(C(=O)c3cccc(C(F)(F)F)c3)CC2)nc1C(F)(F)F	0	?	0	0	?	0
CCOc1cc(-c2cc(-c3ccc(N)cc3)nc(N)c2C#N)ccc1O	0[11.4 µM]	?	0	11.6µM	?	?
Cc1cccc2nc(CSc3nc4ccc([N+](=O)[O-])cc4[nH]3)c(Br)n12	0	?	0	0	11.6µM	0
N#Cc1ccccc1NC(=O)Nc1cccc(Cl)c1	0[11.4 µM]	0	0	0	0	0
CCNS(=O)(=O)c1ccc(CCC(=O)NC2CCCC2)cc1	0	0	0	0	0	0
Cc1ccc(C(=O)NC(=S)NCc2cccnc2)cc1C	0	0	0	0	?	0
O=C(O)c1ccc(N/N=C/c2ccc(-c3ccccc3)cc2)cc1	0	?	0	1.3µM	0	20.6µM
Cc1cccc(C(=O)N2CCc3cc(CNC(=O)c4cc5ccccc5[nH]4)ccc32)c1	0	0	-	-	0	-
SMILES	RGS4 inh	KB-3-1 tox	TSG101-PTAP inh	MCF10A rerep	KB-V1 MDR tox	SW480 rereplic
CCOC(=O)c1oc2ccc(CNC3CCCCC3)c(Cl)c2c1C	0	0	0	16µM	0	?
COc1ccc(C2C(C(C)=O)=C(O)C(=O)N2c2nc3ccccc3s2)cc1OC (stereo not given)	0	0	0	2.31µM	0	?
COC(=O)c1c(-c2ccc(Cl)cc2)noc1N1CCN(c2cccc(OC)c2)CC1	0	0	-	-	0	-
Cc1ccccc1OCC(=O)Nc1ccccc1OCc1cc(=O)n2ccccc2n1	0	-	-	-	-	-
Cc1ccc(S(=O)(=O)N2[C@H](c3cccc(Cl)c3)CC(=O)[C@@H]3CN(S(=O)(=O)c4ccccc4C)[C@H](c4ccc(Cl)cc4)C[C@@H]32)cc1	-	3.7µM	-	-	0	-
COc1cccc(C(=O)Nc2ccc(-c3nc4ccccc4s3)cc2Cl)c1	0	0	-	-	0	-
Cc1cccn2c(=O)c3cc(C(=O)NCCN4CCOCC4)c(=N)n(CCc4ccccc4)c3nc12	0	0	0	2.6µM	?	2.6µM
COc1ccc(-n2cc3c(c2-c2cccc(Br)c2)c(=O)n(C)c(=O)n3C)cc1OC	0	0	-	-	0	-
O=c1[nH]c2ccccc2nc1-c1nnnn1C1CCCC1	-	0	-	-	0	-
CC1(C)COC(c2ccc(F)c([N+](=O)[O-])c2)=N1	0	?	0	23.1µM	?	?
CC(/C=N/NC(=O)c1cc(-c2ccc(C)o2)[nH]n1)=C\c1ccccc1	0	0	0	23.1µM	0	18.4µM
Cc1ccc2c(c1)-c1onc(C(=O)N3CCN(c4ccc(Cl)cc4)CC3)c1CO2	0	0	-	-	0	-
CCCC(=O)NC1CC(=O)N(c2ccc3c(c2)OCCO3)C1 (stereo not given)	0	-	-	-	-	-
CCN(CC)CCOC(=O)c1ccc(N/C=C(/C#N)c2nc(-c3ccc4c(c3)OCO4)cs2)cc1	?	0	0	18.4µM	0	?
CCC(=O)N/N=C/c1ccc(OS(=O)(=O)c2ccccc2)cc1	0	0	0	0	0	0
COc1ccc(/C=C/C(=O)NCc2cnn(C)c2C)cc1COc1ccc(Br)cc1	0	0	0	?	14.6µM	0
CCCOc1ccc(C(=O)Nc2ccc(NC(=O)c3cccs3)cc2)cc1	0	0	0	0	0	0
COc1ccc(-c2cc(C(F)(F)F)nc(SCC(=O)NCc3cccs3)n2)cc1	0	0	0	0	18µM	0
CCCc1cc(=O)oc2cc(C)c3c(-c4ccccc4)coc3c12	0	0	-	-	?	-
CC(C)c1ccc(/C=N/Nc2ccc(C(=O)O)cc2)cc1	0[11.4 µM]	0	0	0	0	0
Cc1cc(/C([O-])=C(/C(=S)Nc2ccc(F)cc2)[n+]2ccccc2)c(C)n1-c1ccc(F)cc1	0	0	0	0	23.1µM	0
O=C(NCC1CCCO1)C(=O)NCC(c1ccco1)N1CCN(c2ccc(F)cc2)CC1 (stereo not given)	0	0	0	0	8.2µM	0
COc1ccccc1NC(=O)CSc1ncc2c(n1)-c1cc(Cl)ccc1N(Cc1ccccc1)S2(=O)=O	0	0	-	-	0	-
Cc1ccc(CSC2=Nc3ccccc3C3=NC(CCC(=O)NCCc4ccccc4)C(=O)N23)cc1 (stereo not given)	0	0	-	-	0	-
Cc1cccc2cc(CN(Cc3nnnn3Cc3ccco3)C3CCCC3)c3nnnn3c12	?	0	0	?	12µM	0
C[n+]1ccc(/C=C/c2c[nH]c3ccc(F)cc23)cc1	0	8.2µM	?	?	0	?
CCCCNC(=O)c1sc(=S)n2c1[nH]c(=O)c1ccccc12	0	0	0	?	0	0
